# Compound activity deposited in PubChem BioAssay by National Center for Advancing Translational Sciences (NCATS).
# Tb PFK inh-1: qHTS Assay to Find Inhibitors of T. brucei phosphofructokinase. T. brucei PFK, ADP-Glo luminescence. Potency, µM (top dose mostly 57.5 µM), without a hit: top-dose activity, negative = inhibition, actives largely listed as inhibitors. 0.17% of 330,000 active;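 also: potency is read from the fitted curve at half-maximal effect; 0% = uninhibited 1x PFK enzyme wells and -100% = no-enzyme wells; nearly all actives have a fitted effect of over 60% in size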
#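 Compounds were pin-transferred as a titration series up to 57 uM into substrate buffer (0.5 mM F6P, 0.1 mM ATP, pH 8.0), then 1.25 nM PFK was added and reactions ran 45 min before ADP-Glo detection.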
# PI5P4Ka inh: qHTS for Inhibitors of phosphatidylinositol 5-phosphate 4-kinase (PI5P4K). Phosphatidylinositol 5-phosphate 4-kinase type-2 alpha (Homo sapiens), P48426. PI5P4Kalpha enzyme, ADP-Glo luminescence, 60 min; stronger effect = lower value. AID 652105, 2013. max response, %. 1.2% of 330,000 active; active = max response of -50% or lower; inconclusive = between -30% and -50%; inactive = -30% or higher; also: value at the top dose of about 77 µM; % is scaled to controls: 0 for no effect and ±100 for the full control effect
# Target sequence (P48426 whole entry, looked up): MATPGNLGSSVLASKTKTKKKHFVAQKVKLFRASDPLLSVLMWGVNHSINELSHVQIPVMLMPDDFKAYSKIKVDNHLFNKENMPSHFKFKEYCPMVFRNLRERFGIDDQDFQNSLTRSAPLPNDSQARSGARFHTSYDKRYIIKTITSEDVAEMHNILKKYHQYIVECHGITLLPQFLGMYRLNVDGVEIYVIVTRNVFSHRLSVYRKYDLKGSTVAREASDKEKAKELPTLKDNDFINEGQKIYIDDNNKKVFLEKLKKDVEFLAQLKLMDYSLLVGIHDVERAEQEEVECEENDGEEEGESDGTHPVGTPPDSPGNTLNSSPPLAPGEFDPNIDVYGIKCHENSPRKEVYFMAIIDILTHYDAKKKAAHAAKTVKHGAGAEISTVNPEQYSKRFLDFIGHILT
#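 PI5P4Kalpha ADP-Glo assay; 5 microM ATP final; 60 min RT reaction; HEPES pH 7.4/EGTA/CHAPS, 5% DMSO; controls lacking substrate or enzyme; luminescent end-point.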
# PI4K2A block: qHTS for small molecular inhibitors of PI4K2A. activity change, negative = inhibition, % at 76.9 µM. 0.13% of 420,000 active. AID 1346378, 2018. Phosphatidylinositol 4-kinase type 2-alpha (Homo sapiens), Q9BTU6. purified PI4K2A, ADP-Glo luminescence, 1 h; stronger effect = lower value; in the data active = activity change below about -50%; inconclusive = mostly about -30% to -49%;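 also: -100% = wells without enzyme as full effect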
#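 ADP-Glo luminescence measured ADP generated by PI4K2A enzyme (4 ug/mL before mixing) with 1.2 mM PI substrate (pre-mix) and 300 microM ATP (pre-mix). Tris pH7.5 buffer with MgCl2, Triton X-100; 1 h reaction at ambient temperature.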
# Pin1 inhibitor: qHTS Assay to Find Inhibitors of Pin1 | Pin1 FP peptide displacement, HiFluor488, 10 min | 0.009% of 390,000 active | Potency, µM (titrated, usually from 115 µM), without a hit: at the highest dose activity, negative = inhibition, hits mostly inhibitors | Peptidyl-prolyl cis-trans isomerase NIMA-interacting 1 (Homo sapiens), Q13526 | AID 504891, 2011; active = well fitted inhibition curve with a large enough effect in the polarisation, with a control signal flat, not every such curve was filed as active; inconclusive = small, poorly fitted or top-dose-only effect, or effect the other way, or a change in a side signal; inactive = no such curve, though single readings can be large or run the other way; the % refers to the polarisation; also: potency is read from the fitted curve at half-maximal effect; % is scaled to controls: 0 for no effect and ±100 for the full control effect
# Target sequence (Q13526 whole entry, looked up): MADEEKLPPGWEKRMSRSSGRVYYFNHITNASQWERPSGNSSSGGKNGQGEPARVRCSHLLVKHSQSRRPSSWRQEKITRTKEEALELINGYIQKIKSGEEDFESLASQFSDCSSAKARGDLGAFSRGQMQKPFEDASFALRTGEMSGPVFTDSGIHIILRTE
# Tb PGK inh: qHTS Assay to Find Inhibitors of Phosphoglycerate Kinase; Potency, µM (doses to about 57.5 µM), inactives show top-dose activity change, negative = inhibition, most hits filed as inhibitors; PGK/GAPDH coupled, Kinase-Glo luminescence, 60 min; 0.043% of 380,000 active; AID 602233, 2012; Phosphoglycerate kinase, glycosomal (Trypanosoma brucei brucei), P07378; also: potency is read from the fitted curve at half-maximal effect; % is scaled to controls: 0 for no effect and ±100 for the full control effect; nearly all actives have a fitted effect of over 60% in size
#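 Recombinant glycosomal PGK reaction used 1,3-bisphosphoglycerate generated in-well by GAPDH (100nM final) in 100mM TEA pH 7.6, 5mM MgCl2, 0.01% Tween-20. After 60 minutes at room temperature, ATP was read by Kinase-Glo Plus luminescence end-point.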
# Tb PFK KinaseGlo: Tb PFK orthogonal confirmatory assay using ATP depletion (Kinase-Glo Plus) as an alternative measure of Tb PFK activity: Hit Validation; shares compounds with Tb PFK inh-1; Tb PFK enzyme, ATP depletion, Kinase-Glo Plus luminescence; Potency, µM (titrated, usually from 57.5 µM), without a hit: at the top dose inhibition; 47% of 1,100 active; calls by dose curve; also: potency is read from the fitted curve at half-maximal effect; nearly all actives have a fitted effect of over 60% in size
# Tb PFK inh-2: Inhibitors of T. brucei phosphofructokinase: Hit Validation; shares compounds with Tb PFK inh-1; purified T. brucei PFK, ADP-Glo luminescence, 45 min; Potency, µM (titrated, usually from 57.5 µM), without a hit: at the top dose activity change, negative = inhibition, most hits filed as inhibitors; 41% of 1,100 active; AID 504637, 2011;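 also: potency is read from the fitted curve at half-maximal effect; plate controls were full PFK enzyme control for no effect and no enzyme control for full effect; nearly all actives have a fitted effect of over 60% in size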
# Numbers without * were called inactive; i = inactive; ? = inconclusive; · = no result shown. The full list was thinned out, with hits kept by preference. Unless noted, calls follow the shape of the dose curve; as a rule, active = well fitted curve in the direction sought with a large enough effect; inconclusive = small, poorly fitted or top-dose-only effect, or another doubt; inactive = no such curve, though single readings can be large; an effect the other way counts as inactive or inconclusive.
SMILES,Tb PFK inh-1,PI5P4Ka inh,PI4K2A block,Pin1 inhibitor,Tb PGK inh,Tb PFK KinaseGlo,Tb PFK inh-2
CCOC(=O)Cn1cc(C(=O)c2ccccc2F)c2ccccc21,3%,-9,-1,-9%,0%,·,·
O=C(O)C(O)(c1ccc(Cl)cc1)C1(O)CCCC1 (configuration not stated),·,0,-2,·,1%,·,·
O=C(N/N=C\C=C\c1ccc2c(c1)OCO2)C1COc2ccccc2O1 (configuration not stated),27µM*,-1,-5,9%,·,17µM*,21µM*
Nc1ncnc2c1ccn2[C@@H]1O[C@H](CO)[C@@H](O)[C@H]1O,·,3,-10,0%,-4%,·,·
O=C(Nc1nccs1)C(Cl)(Cl)Cl,-4%,-13,-7,-4%,-8%,·,·
O=c1cccc2n1CC1CNCC2C1 (configuration not stated),0%,7,1,-4%,-8%,·,·
O=C(Nc1ccc(Cl)c(Cl)c1)N1CCSC1c1ccco1 (configuration not stated),13µM*,13,-2,23%,i,12%,-11%
CCc1nnc(NC(=O)CCc2nc(C3=CCN(C)CC3)no2)s1,0%,4,-13,-6%,-8%,·,·
Cc1ccc(/C=C2/NC(=O)N(c3ccccc3)C2=O)o1,?,·,1,?,-3%,?,?
Cc1c(C=O)c2ccccc2n1Cc1ccc([N+](=O)[O-])cc1,-25%,15,3,-2%,i,·,·
COC(=O)[C@@]1(Cc2ccc(F)cc2)[C@H]2c3cc(C(=O)N(C)C)[nH]c3C[C@H]2CN1C(=O)c1ccccc1,-3%,-1,-2,-1%,-4%,·,·
O=C(OCC(=O)N1CCN(c2cccc(Cl)c2)CC1)c1ccco1,21µM*,5,0,4%,-7%,24µM*,?
CCc1nnc(NC(=O)CSc2nc(C)c3c(c2C#N)CCCC3)s1,?,·,2,57%,4%,-18%,16%
COc1ccc(N2C(=O)NC(=O)/C(=C\c3cn(C)c4ccccc34)C2=O)cc1,-1%,-5,-4,?,·,·,·
CCCCC(=O)Nc1ccc(F)c(Cl)c1,?,·,5,-1%,-5%,?,-12%
Cc1ccccc1OCCCn1cc(C(=O)C(=O)N2CCOCC2)c2ccccc21,-10%,1,112,3%,9%,·,·
NS(=O)(=O)c1ccc(NC(=O)Nc2ccc(C(F)(F)F)cc2)cc1,?,1,0,-8%,-5%,6µM*,13µM*
O=C(C1CCCN(c2nnc(-n3cccc3)s2)C1)N1CCC2(CC1)OCCO2 (configuration not stated),-1%,3,-8,-5%,-4%,·,·
Oc1ccc(C(=S)N2CCN(Cc3ccccc3)CC2)cc1,?,?,0,4%,6%,9.5µM*,19µM*
COC(=O)C1=C(c2ccc(F)cc2OCc2ccccc2)C[C@@H]2CC[C@H]1N2C(=O)NC1CC1,-7%,-2,-1,-3%,5%,·,·
Cc1nc2c(-c3ccccc3)c(C)nn2c(C)c1CCC(=O)N1CCC2(CC1)OCCO2,3%,·,5,-8%,7%,·,·
CN1CN(c2cccc([N+](=O)[O-])c2)CN=C1N[N+](=O)[O-],27µM*,0,3,5%,3%,?,?
O=C(CCCn1c(SCC(=O)c2ccc(O)c(O)c2)nc2ccccc2c1=O)NCC1CCCO1 (configuration not stated),?,·,-4,?,-20%,?,?
CC1=C[C@@H]2c3cccc4[nH]cc(c34)C[C@H]2N(C)C1,-3%,3,-4,?,1%,·,·
CC(c1cccs1)N(Cc1ccco1)C(=O)Nc1ccc(Cl)c(Cl)c1 (configuration not stated),?,·,3,2%,6%,10%,-2%
SMILES,Tb PFK inh-1,PI5P4Ka inh,PI4K2A block,Pin1 inhibitor,Tb PGK inh,Tb PFK KinaseGlo,Tb PFK inh-2
CCOP(=O)(OCC)C(O)c1cccc([N+](=O)[O-])c1 (configuration not stated),1%,-4,-5,1%,-2%,·,·
NS(=O)(=O)c1ccc(NC(=O)Nc2cccc(Cl)c2)cc1,24µM*,8,1,-5%,-6%,?,?
COc1ccc(OC)c(-c2c3cc(O)c(=O)cc-3oc3cc(O)c(O)cc23)c1,9.5µM*,-101*,-51*,?,?,?,3.8µM*
O=C1NC(=O)C2(C(=O)N1)C(c1ccc(F)cc1)NC(=S)NC2c1ccc(F)cc1 (configuration not stated),-2%,-5,-7,3%,-4%,·,·
NCCc1ccc(O)c(O)c1,?,0,-2,9%,-7%,?,-20%
COc1ccc(-c2cc(=NCCC(=O)O)c3cc(C)ccc3o2)cc1,?,-1,6,9%,-6%,-30%,?
O=C1SC(SCc2ccccc2)=N/C1=C\c1ccc(C(=O)O)cc1,?,-7,-5,·,-6%,-18%,?
C[C@H](N)Cc1cccc(C(F)(F)F)c1,·,·,-3,·,·,·,·
CCN(CC)c1ccccc1,5%,6,-2,-21%,i,·,·
N#Cc1ccc(NC(=O)CN2CCN(C(=O)c3cccs3)CC2)cc1Cl,-6%,2,-1,1%,i,·,·
O=C1C2CCCN2C(c2ccccc2)N1c1ccccn1 (configuration not stated),0%,-3,1,-8%,i,·,·
O=c1c2ccccc2nc(Cc2cccc([N+](=O)[O-])c2)n1-c1ccc(O)cc1,0%,-14,11,-7%,-3%,·,·
O=C(Nc1ccc(Cl)cc1)Nc1nccs1,-9%,2,6,-5%,-4%,·,·
Cc1ccc(C(=O)NC(=S)Nc2ccc(-c3ccc(CO)o3)cc2)cc1,?,?,-2,3%,i,5%,0%
